Assay outcomes deposited in PubChem BioAssay by several laboratories.
PREPL inhibitor = PREPL enzyme inhibitors, primary screen, biochemical, fluorescence polarization. Prolyl endopeptidase-like (Homo sapiens), Q4J6C6. recombinant PREPL, fluorescence polarization activity-based probe. inhibition, % at 5.96 µM. hit rate 0.68% among 320,000; in the data active = inhibition above about 43%;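 also: 0% = enzyme with DMSO and 100% = wells lacking enzyme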
PP5 inh = PP5 phosphatase inhibitors, primary screen, biochemical, fluorescence; purified PP5c, OMFP substrate fluorescence; Serine/threonine-protein phosphatase 5 (Homo sapiens), P53041; AID 1987, 2009; inhibition, % at 6.7 µM; hit rate 0.18% among 320,000;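 active = inhibition above the campaign's mean inhibition across all tested compounds plus 3 SD, cut at about 9.5% in these data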;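 also: 0% = DMSO only and 100% = 100 µM cantharidin control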
Rpn11 block = Rpn11 (PSMD14) deubiquitinase inhibitors, primary screen, biochemical, fluorescence polarization, uHTS; human 26S proteasome, Ub4-pepOG fluorescence polarization; 20S core pre-blocked with epoxomicin; inhibition, % at 20 µM; hit rate 0.59% among 360,000;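 active = inhibition at 20 µM, scaled to each plate's controls, above about 33%, limit read from the data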
Target sequence (O00487 whole entry, looked up): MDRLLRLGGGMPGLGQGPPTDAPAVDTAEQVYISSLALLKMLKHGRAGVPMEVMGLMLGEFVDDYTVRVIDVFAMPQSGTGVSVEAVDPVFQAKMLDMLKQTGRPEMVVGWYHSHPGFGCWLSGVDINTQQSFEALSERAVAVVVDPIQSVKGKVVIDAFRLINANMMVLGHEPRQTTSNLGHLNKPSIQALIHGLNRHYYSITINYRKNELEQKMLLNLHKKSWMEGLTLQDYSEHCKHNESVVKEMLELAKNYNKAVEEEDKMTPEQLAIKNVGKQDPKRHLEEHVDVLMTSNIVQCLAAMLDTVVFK
NadD inh = inhibitors of S. aureus NadD, primary screen, biochemical, colorimetric, uHTS. Nicotinate-nucleotide adenylyltransferase NadD (Staphylococcus aureus N315). purified NadD enzyme, colorimetric absorbance read-out. inhibition, % at 20 µM. hit rate 0.78% among 360,000; in the data active = inhibition above about 26%
PP1 counter = PP1-alpha phosphatase inhibitors, primary screen, counter-screen for PP5 inhibitor project, biochemical, fluorescence, OMFP substrate, single point; Serine/threonine-protein phosphatase PP1-alpha catalytic subunit (Homo sapiens), P62136; purified PP1alpha; inhibition, % at 6.7 µM; hit rate 0.9% among 320,000;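 active = inhibition above the mean inhibition of all tested compounds plus 3 SD, computed separately for each screening campaign, cut at about 15% in these data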
An asterisk follows results filed as active; x = no result given. Hits are enriched below; roughly 2.4% of the tested compounds scored in any of these assays.

SMILES | PREPL inhibitor | PP5 inh | Rpn11 block | NadD inh | PP1 counter
Cn1c(=O)c2sccc2n2c(CCCC(=O)NCc3ccco3)nnc12 | -5.5 | -2.1 | -4.7 | -2.1 | -4.7
Cc1nnc(SCC(=O)Nc2cccc(S(=O)(=O)NC3=NCCCCC3)c2)n1Cc1ccccc1 | 5.7 | -2.6 | -2.5 | 1.2 | 1.8
CC(=O)c1ccc(CC2SC(N)=NC2=O)cc1 (centres undefined) | 4.3 | -3.1 | 5.1 | 5.6 | 15.6*
CC(C)Oc1ccc(C(=O)N/N=C/c2ccc(-c3ccc(S(=O)(=O)Nc4ncccn4)cc3)o2)cc1 | 28.1 | 2.3 | 23.5 | 35.1* | 9.0
CCN1C(=O)[C@@H]2[C@@H]3CN(S(=O)(=O)c4ccc(C)cc4)[C@@H](c4ccccc4)[C@@H]3C(=O)C[C@@H]2C1=O | x | x | 2.7 | -5.0 | x
Cc1cc(C(=O)N/N=C/c2cc(N=Nc3ccccc3)ccc2O)n[nH]1 | 13.2 | 1.4 | -28.7 | 8.2 | 15.5*
CC(/C=C1\SC(=S)N(C(C(=O)O)C(C)C)C1=O)=C\c1ccccc1 (centres undefined) | 6.7 | -1.9 | -1.1 | 12.2 | 12.5
Cc1cccc(N(C(=O)c2ccco2)C(C(=O)NC2CCCC2)c2ccco2)c1C (centres undefined) | x | x | 4.9 | -10.6 | x
CCN1C(=O)/C(=C2/Sc3ccc(OC)cc3N2C)SC1=Nc1ccc(OC)cc1 | 12.5 | 3.5 | -4.1 | 5.6 | -1.3
O=C(N=Nc1c(O)n(Cc2ccccc2)c2ccccc12)c1cc2ccccc2cc1O | 3.4 | -1.1 | -7.2 | 39.6* | 6.8
CC(=O)Nc1cc(-c2ccc(N3CCN(C)CC3)cc2)cn2c(-c3ccc(F)c(Cl)c3)cnc12 | x | x | 26.7 | 7.6 | x
CCOC(=O)N1CCN(C2CCCN(C(=O)c3cccc(N(C)C)c3)C2)CC1 (centres undefined) | 3.4 | -0.5 | -9.3 | 0.6 | -1.2
Cc1ccc(/C=C2\SC(N3CCN(C(c4ccccc4)c4ccccc4)CC3)=NC2=O)o1 | -2.1 | 1.8 | 20.8 | 59.3* | 17.4*
Cc1ccc(NC(=O)N(Cc2cccs2)Cc2cc3cc4c(cc3[nH]c2=O)OCO4)cc1 | 8.9 | -1.1 | x | x | -3.5
FC(F)(F)c1ccc(Oc2ccc3c(C(F)(F)F)cc(C(F)(F)F)nc3n2)cc1 | 23.4 | -0.9 | -2.4 | 6.5 | -1.0
CC(=O)NC(c1cccc(F)c1)c1nc(-c2ccoc2)cs1 (centres undefined) | x | x | -4.2 | 0.5 | x
CN(C)c1ccc(C(CNC(=O)c2ccc(C#N)cc2)c2c[nH]c3ccccc23)cc1 (centres undefined) | 65.1* | 2.6 | -11.6 | 7.3 | 1.6
Cc1ccc(-c2nc(Nc3ccc(N4CCOCC4)cc3)c3ccccc3n2)cc1 | 46.0* | 9.1 | 5.4 | 6.7 | -2.4
CCCCCCc1cc2cc(S(=O)(=O)c3ccc(C)cc3)c(=O)oc2cc1O | 0.8 | 1.7 | 7.0 | 10.6 | 7.3
COC(=O)C1=C(O)/C(=C\c2ccc(CNS(=O)(=O)c3ccccc3)o2)N=C1C | 18.7 | 3.6 | -19.6 | 5.0 | 0.0
Cc1ccc(S(=O)(=O)N2CCN(Cc3ccco3)CC2)c(C)c1 | 3.1 | 4.8 | -1.4 | -0.2 | -6.2
CCOc1cccc(C(=O)Nc2ccc(N3CCCC3)cc2)c1 | 18.4 | 3.7 | 14.3 | 8.1 | 16.2*
N#C/C(=C(/O)c1ccccc1F)c1nc2cc(C(F)(F)F)ccc2s1 | -3.3 | -0.5 | 33.0* | -5.6 | -0.2
Cn1c(=O)c(C(=O)COC(=O)c2cc(-c3ccco3)nc3ccccc23)c(N)n(CC2CC2)c1=O | -41.4 | 3.9 | x | x | 20.6*
Cc1ccc(C(=O)C2=C(O)C(=O)N(CCCn3ccnc3)C2c2ccc(OC(C)C)cc2)o1 (centres undefined) | 13.1 | -8.7 | 17.3 | 7.1 | 15.3*
Nc1ccc(C(=O)N/N=C\c2cc(N=Nc3cccc4ccccc34)ccc2O)cc1 | 14.0 | 3.5 | 1.2 | 41.1* | 6.7
Cc1ccc(/C=C2/SC(=S)N(c3ccc(S(=O)(=O)Nc4nccs4)cc3)C2=O)cc1 | 20.9 | 2.9 | 12.1 | 62.3* | 9.1
CN1CCc2c(sc3c2C(=O)NC(c2cccc(OC(=O)c4cccs4)c2)N3)C1 (centres undefined) | 51.5* | 1.8 | x | -1.6 | 1.7
CCOC1=CC2=C(C(=O)C(Cl)=CC2=O)[C@@H]2CN(S(=O)(=O)c3ccc(C)cc3)[C@@H](c3ccccc3)[C@H]12 | x | x | -4.2 | 37.3* | x
O=c1c2ccccc2sc2ccccc12 | x | x | 0.7 | -5.6 | x
